According to PubChem BioAssay AID1159580 (chemical genetic matrix, 2015):
Screen size: about 5,500 compounds; about 2,000 (36%) were called active. Not shown: some 18% with an inconclusive outcome. No stated cut-off is given here; in the data, active means normalized growth mostly below about 0.91 (no sharp cut-off); inconclusive means no clear call, values can overlap the other calls; inactive means mostly above about 0.92. The list shows a part of the results.

Experiment: chemical genetic growth profiling, strain panel (AID 1159580);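 further: tested at 20 µM; growth read once vehicle control cultures reached saturation at 30 °C; 1 = growth at the plate median or of vehicle wells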
Settings: growth OD

Measured: normalized growth

CCOC(=O)C1=C(O)C(=O)N(Cc2ccccc2)C1
inactive: S. cerevisiae deletion strains, locus YAL013W, strain DEP1, stronger effect = lower value 1.02 | S. cerevisiae deletion strains, locus YBR021W, strain FUR4, stronger effect = lower value 1.02 | S. cerevisiae deletion strains, locus YBR229C, strain ROT2, stronger effect = lower value 1 | S. cerevisiae deletion strains, locus YCL029C, strain bik1, stronger effect = lower value 1.01 | S. cerevisiae deletion strains, locus YDL035C, strain GPR1, stronger effect = lower value 1.01 | S. cerevisiae deletion strains, locus YDL074C, strain BRE1, stronger effect = lower value 1 | S. cerevisiae deletion strains, locus YDL101C, strain DUN1, stronger effect = lower value 1.01 | S. cerevisiae deletion strains, locus YDL134C, strain PPH21, stronger effect = lower value 1 | S. cerevisiae deletion strains, locus YDL185W, strain tfp1, stronger effect = lower value 1.02 | S. cerevisiae deletion strains, locus YDL192W, strain arf1, stronger effect = lower value 1.01 | S. cerevisiae deletion strains, locus YDR101C, strain arx1, stronger effect = lower value 1 | S. cerevisiae deletion strains, locus YDR150W, strain NUM1, stronger effect = lower value 1.01 | S. cerevisiae deletion strains, locus YDR162C, strain NBP2, stronger effect = lower value 0.995 | S. cerevisiae deletion strains, locus YDR318W, strain mcm21, stronger effect = lower value 1.02 | S. cerevisiae deletion strains, locus YDR388W, stronger effect = lower value 1 | S. cerevisiae deletion strains, locus YDR502C, strain sam2, stronger effect = lower value 0.994 | S. cerevisiae deletion strains, locus YEL061C, strain CIN8, stronger effect = lower value 1.01 | S. cerevisiae deletion strains, locus YER110C, stronger effect = lower value 1.02 | S. cerevisiae deletion strains, locus YER155C, strain BEM2, stronger effect = lower value 1 | S. cerevisiae deletion strains, locus YER167W, strain BCK2, stronger effect = lower value 1.03 | S. cerevisiae deletion strains, locus YGL078C, strain dbp3, stronger effect = lower value 1 | S. cerevisiae deletion strains, locus YGL086W, strain mad1, stronger effect = lower value 1.02 | S. cerevisiae deletion strains, locus YGL248W, strain PDE1, stronger effect = lower value 1.01 | S. cerevisiae deletion strains, locus YGR078C, strain PAC10, stronger effect = lower value 1.01 | S. cerevisiae deletion strains, locus YGR135W, strain pre9, stronger effect = lower value 0.987 | S. cerevisiae deletion strains, locus YGR229C, strain SMI1, stronger effect = lower value 1 | S. cerevisiae deletion strains, locus YGR252W, strain gcn5, stronger effect = lower value 1.02 | S. cerevisiae deletion strains, locus YHR030C, strain SLT2, stronger effect = lower value 1.01 | S. cerevisiae deletion strains, locus YHR079C, strain IRE1 (second series), stronger effect = lower value 1.02 | S. cerevisiae deletion strains, locus YHR094C, strain hxt1, stronger effect = lower value 1.01 | S. cerevisiae deletion strains, locus YHR129C, strain ARP1, stronger effect = lower value 1.02 | S. cerevisiae deletion strains, locus YHR200W, strain rpn10, stronger effect = lower value 1.01 | S. cerevisiae deletion strains, locus YIL066C, strain RNR3, stronger effect = lower value 1 | S. cerevisiae deletion strains, locus YIL073C, strain SPO22, stronger effect = lower value 1.1 | S. cerevisiae deletion strains, locus YIL125W, strain kgd1, stronger effect = lower value 1 | S. cerevisiae deletion strains, locus YIR030C, strain dcg1, stronger effect = lower value 1.01 | S. cerevisiae deletion strains, locus YJL095W, strain BCK1, stronger effect = lower value 1.01 | S. cerevisiae deletion strains, locus YJL134W, strain LCB3, stronger effect = lower value 1.01 | S. cerevisiae deletion strains, locus YJL168C, strain set2, stronger effect = lower value 1.01 | S. cerevisiae deletion strains, locus YJL187C, strain SWE1 (second series), stronger effect = lower value 1.01 | S. cerevisiae deletion strains, locus YJR043C, strain POL32, stronger effect = lower value 1.04 | S. cerevisiae deletion strains, locus YJR075W, strain HOC1, stronger effect = lower value 0.997 | S. cerevisiae deletion strains, locus YKL009W, strain mrt4, stronger effect = lower value 1.03 | S. cerevisiae deletion strains, locus YKL068W, stronger effect = lower value 1 | S. cerevisiae deletion strains, locus YKL085W, strain MDH1 (second series), stronger effect = lower value 1.02 | S. cerevisiae deletion strains, locus YKL085W, strain MDH1, stronger effect = lower value 1.02 | S. cerevisiae deletion strains, locus YKL190W, strain CNB1, stronger effect = lower value 1.01 | S. cerevisiae deletion strains, locus YKR001C, strain vps1, stronger effect = lower value 1.01 | S. cerevisiae deletion strains, locus YLR039C, strain RIC1, stronger effect = lower value 1.05 | S. cerevisiae deletion strains, locus YLR058C, strain SHM2, stronger effect = lower value 1.02 | S. cerevisiae deletion strains, locus YLR102C, strain apc9, stronger effect = lower value 1.01 | S. cerevisiae deletion strains, locus YLR262C, strain YPT6, stronger effect = lower value 0.993 | S. cerevisiae deletion strains, locus YLR268W, strain sec22, stronger effect = lower value 0.982 | S. cerevisiae deletion strains, locus YLR330W, strain CHS5, stronger effect = lower value 1.01 | S. cerevisiae deletion strains, locus YLR342W, strain FKS1 (second series), stronger effect = lower value 1.09 | S. cerevisiae deletion strains, locus YLR371W, strain rom2, stronger effect = lower value 1.01 | S. cerevisiae deletion strains, locus YLR418C, strain cdc73, stronger effect = lower value 0.977 | S. cerevisiae deletion strains, locus YML016C, strain PPZ1, stronger effect = lower value 1 | S. cerevisiae deletion strains, locus YML032C, strain rad52, stronger effect = lower value 1.03 | S. cerevisiae deletion strains, locus YML124C, strain tub3, stronger effect = lower value 1.01 | S. cerevisiae deletion strains, locus YMR078C, strain ctf18, stronger effect = lower value 1.02 | S. cerevisiae deletion strains, locus YMR223W, strain ubp8, stronger effect = lower value 1.03 | S. cerevisiae deletion strains, locus YMR263W, strain SAP30, stronger effect = lower value 0.999 | S. cerevisiae deletion strains, locus YMR307W, strain GAS1, stronger effect = lower value 1.03 | S. cerevisiae deletion strains, locus YNL067W, strain RPL9B, stronger effect = lower value 0.99 | S. cerevisiae deletion strains, locus YNL128W, strain TEP1, stronger effect = lower value 0.985 | S. cerevisiae deletion strains, locus YNL153C, strain GIM3, stronger effect = lower value 0.994 | S. cerevisiae deletion strains, locus YNL233W, strain BNI4, stronger effect = lower value 1.01 | S. cerevisiae deletion strains, locus YNL250W, strain rad50, stronger effect = lower value 1 | S. cerevisiae deletion strains, locus YNL271C, strain bni1, stronger effect = lower value 1.01 | S. cerevisiae deletion strains, locus YNL298W, strain CLA4, stronger effect = lower value 1 | S. cerevisiae deletion strains, locus YNL307C, strain MCK1, stronger effect = lower value 1.02 | S. cerevisiae deletion strains, locus YNL322C, strain KRE1, stronger effect = lower value 0.996 | S. cerevisiae deletion strains, locus YNR052C, strain pop2, stronger effect = lower value 1.02 | S. cerevisiae deletion strains, locus YOL006C, strain TOP1, stronger effect = lower value 1.01 | S. cerevisiae deletion strains, locus YOL012C, strain htz1 0.868 | S. cerevisiae deletion strains, locus YOL147C, strain pex11, stronger effect = lower value 1.01 | S. cerevisiae deletion strains, locus YOR061W, strain CKA2, stronger effect = lower value 1.01 | S. cerevisiae deletion strains, locus YOR069W, strain VPS5, stronger effect = lower value 1.01 | S. cerevisiae deletion strains, locus YOR136W, strain idh2, stronger effect = lower value 1.02 | S. cerevisiae deletion strains, locus YOR144C, strain elg1, stronger effect = lower value 1 | S. cerevisiae deletion strains, locus YOR184W, strain ser1, stronger effect = lower value 1.04 | S. cerevisiae deletion strains, locus YOR316C, strain cot1, stronger effect = lower value 1.01 | S. cerevisiae deletion strains, locus YPL055C, strain LGE1, stronger effect = lower value 0.969 | S. cerevisiae deletion strains, locus YPL241C, strain CIN2, stronger effect = lower value 1 | S. cerevisiae deletion strains, locus YPR119W, strain clb2, stronger effect = lower value 1 | S. cerevisiae deletion strains, locus YPR141C, strain kar3, stronger effect = lower value 1 | S. cerevisiae deletion strains, locus YPR163C, strain tif3, stronger effect = lower value 1.01 | S. cerevisiae deletion strains, locus YPR167C, strain met16, stronger effect = lower value 1.01 | S. cerevisiae deletion strains, strain wtn01, stronger effect = lower value 1 | S. cerevisiae strains, strain wild type, stronger effect = lower value 1.01
